Experimental findings from ChEMBL document CHEMBL4808148, “HDAC6 screening dataset using tau-based substrate in an enzymatic assay yields selective inhibitors and activators” (2021) are described below.

Structures are written as SMILES. Screen size: about 5,600 compounds; about 390 (7%) showed an effect of 50% or more. The full list was thinned out, with strong results kept by preference. Non-standard residues stand in square brackets, D forms with d. Residues, ends and D or L forms follow the SMILES beside them. *: point of attachment. dPhe(4-NHCONH2) = NC(=O)Nc1ccc(C[C@@H](N)C(=O)O)cc1; Dihydroorotyl(S) = O=C1C[C@@H](C(=O)*)NC(=O)N1; dPhe(4-Cl) = N[C@H](Cc1ccc(Cl)cc1)C(=O)O; Phe(4-NH2) = Nc1ccc(C[C@H](N)C(=O)O)cc1; d2Nal = N[C@H](Cc1ccc2ccccc2c1)C(=O)O; Lys(iPr) = CC(C)NCCCC[C@H](N)C(=O)O; d3Pal = N[C@H](Cc1cccnc1)C(=O)O

The test addresses T1, Protein deacetylase HDAC6 (Homo sapiens) (UniProt Q9UBN7).
T1 sequence (whole entry): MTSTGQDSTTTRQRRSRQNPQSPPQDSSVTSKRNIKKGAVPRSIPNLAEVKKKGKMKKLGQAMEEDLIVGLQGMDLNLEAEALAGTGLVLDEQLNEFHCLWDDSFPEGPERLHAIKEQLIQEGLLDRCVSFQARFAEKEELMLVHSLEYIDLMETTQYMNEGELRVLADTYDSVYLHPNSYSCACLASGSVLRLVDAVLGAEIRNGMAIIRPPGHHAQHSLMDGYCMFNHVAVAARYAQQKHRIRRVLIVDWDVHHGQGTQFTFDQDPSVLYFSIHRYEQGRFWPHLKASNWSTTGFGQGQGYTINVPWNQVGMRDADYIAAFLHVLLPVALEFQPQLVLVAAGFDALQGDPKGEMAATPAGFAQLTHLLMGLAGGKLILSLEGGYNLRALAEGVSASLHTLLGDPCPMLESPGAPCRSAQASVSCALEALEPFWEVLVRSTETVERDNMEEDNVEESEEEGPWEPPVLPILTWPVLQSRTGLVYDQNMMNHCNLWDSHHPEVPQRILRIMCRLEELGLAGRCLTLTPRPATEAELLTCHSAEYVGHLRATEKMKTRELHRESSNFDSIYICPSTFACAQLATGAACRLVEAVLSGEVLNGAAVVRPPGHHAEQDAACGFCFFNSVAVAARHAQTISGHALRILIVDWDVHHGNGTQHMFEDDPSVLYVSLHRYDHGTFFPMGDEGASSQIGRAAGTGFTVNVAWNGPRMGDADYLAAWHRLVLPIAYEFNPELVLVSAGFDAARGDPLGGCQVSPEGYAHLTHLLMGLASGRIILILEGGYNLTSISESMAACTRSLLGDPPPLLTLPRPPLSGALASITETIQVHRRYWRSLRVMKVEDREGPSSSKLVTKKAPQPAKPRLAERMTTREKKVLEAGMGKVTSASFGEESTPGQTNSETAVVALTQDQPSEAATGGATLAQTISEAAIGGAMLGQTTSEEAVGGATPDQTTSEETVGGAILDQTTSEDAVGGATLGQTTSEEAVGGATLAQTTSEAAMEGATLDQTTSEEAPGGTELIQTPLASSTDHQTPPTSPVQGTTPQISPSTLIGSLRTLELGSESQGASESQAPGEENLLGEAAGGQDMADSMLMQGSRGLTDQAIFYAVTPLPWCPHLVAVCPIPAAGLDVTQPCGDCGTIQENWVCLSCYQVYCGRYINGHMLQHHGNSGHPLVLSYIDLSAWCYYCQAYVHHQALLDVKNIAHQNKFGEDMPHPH
The note with it: at 10 µM.
On to `N[C@H](C(=O)O)c1ccc(O)c(C(=O)O)c1`, for which the inhibition is -8.79%.

For `COC(=O)Nc1ccc(-c2nc(N3CCOCC3)c3cnn(C4CCN(Cc5cccnc5)CC4)c3n2)cc1`, the inhibition was -1.91%.

For the molecule `Cn1nccc1Nc1nccc(-c2ccn([C@H](CO)c3ccc(Cl)c(F)c3)c(=O)c2)n1`, the inhibition is 26.5%.

As for `CN(C)CCCN1c2ccccc2Sc2ccc(Cl)cc21`, the inhibition came out at 59.7%.

Turning to `CNCCCOc1cc(F)c(-c2c(Cl)nc3ncnn3c2N[C@@H](C)C(F)(F)F)c(F)c1`, the inhibition stood at 9.44%.

For `Nn1cnc2cc3ccccc3cc2c1=O`, the inhibition came out at 17.4%.

In the case of `NC(C(=O)O)c1cc(O)cc(O)c1` (stereo not drawn), the inhibition was 9.39%.

On to `COCCNC(=O)Cn1cnc([N+](=O)[O-])n1`, for which the inhibition amounted to 6.28%.

As for `Cc1cc(-c2ccc3c(c2)CC[C@H]3N2CC3(CCN(C(=O)Cc4cn5cc(C)sc5n4)CC3)C2)ncn1`, the inhibition amounted to 0.83%.

Consider `Nc1nc2c(cnn2CCc2ccccc2)c2nc(-c3ccco3)nn12`, for which the inhibition was 61.6%.

Regarding `O=C(O)Cc1sc(-c2ccccc2)nc1-c1ccc(Cl)cc1`, the inhibition was found to be -4.01%.

Turning to `Cc1cc(Cn2nnc3c(-c4ccco4)nc(N)nc32)ccc1N`, the inhibition amounted to -1.08%.

Take `CCCCCCOc1ccccc1C(N)=O`: the inhibition amounted to 93.3%.

For `Cc1cccc(/C=N/Nc2cc(N3CCOCC3)nc(OCCc3ccccn3)n2)c1`, the inhibition was determined as 1.14%.

As for `O=c1c2c(c1=O)N(CCP(=O)(O)O)CCCN2`, the inhibition was found to be 12.1%.

As for `O=C1NCCN1CCN1CCC(c2cn(-c3ccc(F)cc3)c3ccc(Cl)cc23)CC1`, the inhibition was 3.95%.

Turning to `Cc1cc(O)c2c(=O)c3c(O)cc(O)c4c5c(O)cc(O)c6c(=O)c7c(O)cc(C)c8c1c2c(c34)c(c78)c65`, the inhibition was 85%.

On to `Cc1c[nH]c(=O)n(CCCN2CCN(c3ccccc3OCC(F)(F)F)CC2)c1=O`, for which the inhibition was 19.2%.

With `Oc1ccnc2cc(Cl)ccc12`, the inhibition is 28.9%.

As to `CC(C)OC(=O)c1cc2c(OCC(O)CNC(C)(C)C)cccc2[nH]1` (stereo not drawn), the inhibition turned out to be 17%.

Turning to `C[C@@](Cc1ccc(O)c(O)c1)(NN)C(=O)O`, the inhibition was -8.77%.

Consider `COc1ccc([C@@H]2Sc3ccccc3N(CCN(C)C)C(=O)[C@@H]2OC(C)=O)cc1`, for which the inhibition came out at 10.1%.

As to `NC1=NCC2c3ccccc3Cc3ccccc3N12` (stereo not drawn), the inhibition was 4.93%.

On to `N=C(Nc1ccc(I)cc1)NC1C2CC3CC(C2)CC1C3` (stereo not drawn), for which the inhibition is 1.97%.

Take `C=CC(=O)c1ccc2ccccc2c1`: the inhibition is 20.7%.

In the case of `CCCC(=O)Nc1cccc(NC(=O)c2ccccc2Br)c1`, the inhibition came to 21%.

For the molecule `Cc1coc2c1C(=O)C(=O)c1c-2ccc2c(C)cccc12`, the inhibition was determined as 93.9%.

With `CNC(=O)c1c(C)oc2cc(Oc3ncnc4cc(OC)c(OC)cc34)ccc12`, the inhibition is -6.42%.

Consider `O=C(NC1Cc2ccccc2N(C[C@@H](O)CO)C1=O)c1cc2cc(Cl)sc2[nH]1` (stereo partly drawn), for which the inhibition is -2.31%.

As to `CC(=O)Oc1ccccc1C(=O)Nc1ccccc1`, the inhibition was determined as 87.4%.

As for `CSc1ccc2c(c1)C(N1CCN(C)CC1)Cc1ccccc1S2` (stereo not drawn), the inhibition stood at 62.7%.

Take `COc1ccc2cc(C(C)C(=O)Oc3ccc(C(N)=S)cc3)ccc2c1` (stereo not drawn): the inhibition was determined as 29%.

On to `COc1c(Nc2ccc(S(C)(=O)=O)nc2C)ncnc1OC1CCN(C(=O)OC(C)C)CC1`, for which the inhibition is 42.5%.

As to `N=C(N)NCCC[C@H](NC(=O)c1sccc1NS(=O)(=O)c1cccc2nsnc12)C(=O)O`, the inhibition was -2.5%.

Regarding `NS(=O)(=O)c1cc2c(cc1Cl)N=C(CSCc1ccccc1)NS2(=O)=O`, the inhibition was 78.4%.

In the case of `CC1(C)C(=O)N=C2C1=C(O)C(=O)c1ccccc12`, the inhibition was 24.8%.

`c1ccc(-c2nc(CN3CCN(c4ncccn4)CC3)c[nH]2)cc1`: the inhibition amounted to -4.48%.

As to `Nc1nccc2c1ncn2[C@@H]1O[C@H](CO)C(O)C1O` (stereo partly drawn), the inhibition came to 11%.

As for `Cn1cc(-c2cnc3ccc4ccc(CS(=O)(=O)NCc5ccccn5)cc4c(=O)c3c2)cn1`, the inhibition is -2.81%.

On to `C=CCN(C)CCCCCCOc1ccc(C(=O)c2ccc(Br)cc2)c(F)c1`, for which the inhibition is 8.93%.

As for `CC(=O)N[C@H](Cc1ccc2ccccc2c1)C(=O)N[C@H](Cc1ccc(Cl)cc1)C(=O)N[C@H](Cc1cccnc1)C(=O)N[C@@H](CO)C(=O)N[C@@H](Cc1ccc(NC(=O)[C@@H]2CC(=O)NC(=O)N2)cc1)C(=O)N[C@H](Cc1ccc(NC(N)=O)cc1)C(=O)N[C@@H](CC(C)C)C(=O)N[C@@H](CCCCNC(C)C)C(=O)N1CCC[C@H]1C(=O)N[C@H](C)C(N)=O` (Ac-[d2Nal][dPhe(4-Cl)][d3Pal]S[Phe(4-NH2)](Dihydroorotyl(S))[dPhe(4-NHCONH2)]L[Lys(iPr)]P[dA]-NH2), the inhibition turned out to be 33.2%.

On to `c1ccc(-c2n[nH]cc2-c2ccnc3ccccc23)nc1`, for which the inhibition is -5.98%.

Regarding `O[C@@H](COc1cccc2ncccc12)CN1CCN([C@@H]2c3ccccc3[C@@H]3[C@H](c4ccccc42)C3(F)F)CC1`, the inhibition was 10.7%.

Regarding `COc1cc2c(cc1C(F)(F)F)N(C(=O)Nc1cc(F)cc(-c3cccnc3)c1)CC2`, the inhibition stood at -6.46%.

As to `COc1cc(NC(=O)c2ccc(-c3ccc(Cl)cc3)o2)cc(OC)c1`, the inhibition was determined as 1.11%.

Take `CN1[C@@H]2CC[C@H]1C[C@@H](OC(=O)c1c[nH]c3ccccc13)C2.CN1[C@@H]2CC[C@H]1C[C@H](OC(=O)c1c[nH]c3ccccc13)C2`: the inhibition came out at 2.5%.

Turning to `Fc1ccc(-c2nc3n(c2-c2ccncc2)CCS3)cc1`, the inhibition turned out to be -4.98%.

Turning to `O=C1Cc2c([nH]c3ccc(Br)cc23)-c2ncccc2N1`, the inhibition amounted to 84.9%.

In the case of `Cc1ccc(-c2cn3c4c(sc3n2)CCCC4)cc1`, the inhibition amounted to 98%.

In the case of `CNNCc1ccc(C(=O)NC(C)C)cc1`, the inhibition amounted to 4.33%.

Take `Cc1cc(-c2ccc(CC(=O)Nc3ccc(-c4cccnc4)cc3)cc2)ccn1`: the inhibition was 37.6%.

`O=C1c2c(O)cccc2Cc2cccc(O)c21`: the inhibition stood at 3.84%.

Consider `Oc1ccc2ccccc2c1SSc1c(O)ccc2ccccc12`, for which the inhibition was 0.31%.

For `C[C@@H]1CCCN1CCc1cc2cc(-c3ccc(C#N)cc3)ccc2o1`, the inhibition was 25.1%.

As to `COc1cc2ncc(-c3ccccc3)nc2cc1OC`, the inhibition came to 97.8%.

Regarding `O=C1c2c(O)cc(O)cc2O[C@H](c2cc(O)c(O)c(O)c2)[C@H]1O`, the inhibition came to -0.55%.

As for `c1ccc(-c2n[nH]c3c2oc2ccccc23)cc1`, the inhibition worked out at 95%.

Consider `c1cc(-c2sc(-c3ccncc3)c(-c3ccncc3)c2-c2ccncc2)ccn1`, for which the inhibition came out at 17%.

Take `CN(C)CCC=C1c2ccccc2C=Cc2ccccc21`: the inhibition was 63.9%.

As for `C=C1NC[C@H](O)[C@@H](C(=O)O)N1`, the inhibition amounted to -0.94%.

Turning to `O=C(O)CCNc1cc(N2CCc3ccccc3CC2)nc(-c2cccnc2)n1`, the inhibition was determined as -1.98%.

As for `O=C(Nc1cc(-c2ccccc2)nn1-c1ccccc1F)c1ccc([N+](=O)[O-])cc1`, the inhibition worked out at 73.6%.

Turning to `CCN1C(=O)NC(c2ccccc2)C1=O` (stereo not drawn), the inhibition was 22.6%.

The inhibition is the drop in the measured response relative to a control, in per cent.
